Screening data from PubChem BioAssay.
BoNT F protease: BoNT F light chain protease inhibition; Multiplex microsphere protease cleavage assay, flow cytometry; inhibition, % at 10 µM; hit rate 0.22% among 360,000; AID 588497; in the data active = inhibition above about 35%, passing the limit was not always enough; inconclusive = no clear call, values can overlap the other calls; also: plate controls were buffer without enzyme for full effect and enzyme alone for no effect
Anthrax LF inh2: anthrax lethal factor protease inhibition | P15917 | multiplex microsphere protease cleavage assay, LF | inhibition, % at 10 µM | hit rate 0.12% among 360,000 | AID 588501; also: plate controls were buffer without enzyme for full effect and enzyme alone for no effect
Target sequence (P15917 whole entry, looked up): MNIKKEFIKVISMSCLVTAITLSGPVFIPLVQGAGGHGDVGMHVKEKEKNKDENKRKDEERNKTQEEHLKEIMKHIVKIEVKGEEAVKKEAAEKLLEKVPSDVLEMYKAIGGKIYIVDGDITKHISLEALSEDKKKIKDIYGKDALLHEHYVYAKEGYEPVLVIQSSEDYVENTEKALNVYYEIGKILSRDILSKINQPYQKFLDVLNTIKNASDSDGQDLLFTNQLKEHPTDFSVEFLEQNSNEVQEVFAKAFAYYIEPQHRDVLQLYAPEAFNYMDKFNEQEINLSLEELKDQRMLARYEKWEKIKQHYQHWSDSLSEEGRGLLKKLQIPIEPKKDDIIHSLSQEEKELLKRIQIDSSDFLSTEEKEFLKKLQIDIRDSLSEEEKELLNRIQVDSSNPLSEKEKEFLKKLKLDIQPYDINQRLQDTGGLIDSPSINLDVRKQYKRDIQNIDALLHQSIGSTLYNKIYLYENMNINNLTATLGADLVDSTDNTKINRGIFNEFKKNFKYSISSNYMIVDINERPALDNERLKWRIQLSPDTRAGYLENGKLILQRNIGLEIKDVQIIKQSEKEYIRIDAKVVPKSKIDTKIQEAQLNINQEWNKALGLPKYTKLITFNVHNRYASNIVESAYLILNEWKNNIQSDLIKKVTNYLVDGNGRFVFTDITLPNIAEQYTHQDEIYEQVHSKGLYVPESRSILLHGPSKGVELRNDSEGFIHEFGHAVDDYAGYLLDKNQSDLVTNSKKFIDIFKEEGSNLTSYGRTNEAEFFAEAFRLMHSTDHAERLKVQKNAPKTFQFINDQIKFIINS
Autofluor counter: counter-screen for toxin protease inhibitors: compound fluorescence; compound autofluorescence counterscreen, microsphere flow cytometry; hits give high values; fluorescence intensity (no concentration beside the values); hit rate 3.1% among 360,000; AID 624483; in the data active = fluorescence intensity above about 16000; inconclusive = no clear call, values can overlap the other calls
BoNT-A LC inh2: BoNT A light chain protease inhibition | multiplex microsphere protease substrate cleavage, flow cytometry | inhibition, % at 10 µM | hit rate 0.17% among 360,000 | AID 588499; also: plate controls were buffer without enzyme for full effect and enzyme alone for no effect
Numbers without * were called inactive; u = inconclusive. This is a sample that favours compounds with a hit; in the whole collection about 3.5% have one here. Rule as the data show it, unless noted: active = inhibition above about 30%; inconclusive = no clear call, values can overlap the other calls; inactive = below that.

SMILES	BoNT F protease	Anthrax LF inh2	Autofluor counter	BoNT-A LC inh2
Cc1ccc(C)c(N2CCN(C(=O)CCS(=O)(=O)c3ccc4c(c3)oc(=O)n4C)CC2)c1	1	1	5490	0
CCCn1c(SCC(=O)N2CCc3ccccc3C2)nc2c1c(=O)n(C)c(=O)n2C	-1	-1	23593*	-1
COc1ccc(C2=NO[C@@H]3C(=O)N(c4c(C)cccc4C)C(=O)[C@H]23)cc1OC	0	-2	22305*	u
CCNC(=O)C1(C)CCCN(C(=O)C2(c3ccc(Cl)cc3)CCCC2)C1 (centres undefined)	-3	-7	2957	0
CCc1c(O)nc(SCc2ccccc2)n(C(C)CC)c1=O (centres undefined)	-1	0	21259*	-1
CCOc1ccc(CCN2C(=O)CCC2(C)C(=O)NC(C)CC)cc1OCC (centres undefined)	0	2	23716*	0
O=C(CCNS(=O)(=O)c1cccc2nsnc12)N1CC(=O)N(CCc2ccccc2)C(=O)C1	-7	-3	21566*	u
O=C(NCCCN1CCOCC1)c1c(-c2ccccc2)oc2c1C(OCCCCCO)CCC2 (centres undefined)	-3	-3	5930	0
Cc1c(Cl)cccc1NC(=O)CC(C(=O)O)C1CCCO1 (centres undefined)	0	-3	22699*	1
Cc1ccc(C)c(N2CCN(S(=O)(=O)c3csc(C(N)=O)c3)CC2)c1	-10	-2	6783	-3
NS(=O)(=O)c1ccc(CCNC(=O)CSc2nc3c(sc(=S)n3-c3ccccc3)c(=O)[nH]2)cc1	-2	-1	3496	0
CCc1ccc(C(O)c2ncc(-c3cccc(OC)c3)[nH]2)cc1 (centres undefined)	1	-4	3440	0
O=S(=O)(c1ccc(Cl)s1)N1CCN(Cc2ccccc2)CC1	0	-3	2762	0
Cc1onc(-c2ccccc2)c1C(=O)Nc1nc(-c2cc(F)ccc2F)cs1	-1	-3	20225*	0
COC(=O)[C@H](CCSC)NC(=O)Nc1ccc(C)c(C)c1	5	2	21760*	4
O=C(Nc1ccc(CN2CCOCC2)cc1)c1ccc(Cl)cc1	-2	-13	3466	0
O=c1c2c3c(sc2n2cnnc2n1CCc1ccccc1)CCCC3	-2	-4	16649*	-2
CC(=O)OC[C@@H]1CN(Cc2ccccc2)C[C@H](n2cnc3c(N4CCOCC4)ncnc32)O1	0	0	3546	0
CC(C)Oc1ccc(NC(=O)CCC(=O)O)cc1	0	-1	16641*	-1
CC1(C)CC2(CC(C)(C(=O)CSc3nc4ccccc4s3)OC2=O)C(=O)O1 (centres undefined)	0	-2	16350*	u
COc1ccc(NS(=O)(=O)c2ccc(N3C(=O)CCC3=O)cc2)cc1	-4	-2	24859*	-4
Cc1cccc(C(=O)NNC(=S)NC(=O)c2cccs2)c1	-17	-4	6585	-4
O=[N+]([O-])c1ccc(/C=N/Nc2nc(N3CCCCC3)nc(N3CCCCC3)n2)o1	2	11	21202*	4
N#C/C(=C/c1ccc(Sc2nc3ccccc3[nH]2)o1)c1cccc(F)c1	-2	-2	23920*	0
Cc1ccc(-n2c(N)c(C(=O)NCc3ccco3)sc2=S)cc1	3	-6	2957	-1
SMILES	BoNT F protease	Anthrax LF inh2	Autofluor counter	BoNT-A LC inh2
COC(=O)c1ccc(Oc2nc(Nc3ccccc3)nc(N(C)C)n2)cc1	-6	0	20995*	-4
COc1cc(C(=O)NCCSc2ccc(Br)cc2)cc(OC)c1OC	-74	-24	18300*	-16
CS(=O)(=O)N(CC(=O)Nc1ccc(Br)cc1)C1CCCCC1	u	-26	4182	u
Cc1ccc(S(=O)(=O)CC(=O)c2cc3cccc(C)c3oc2=O)cc1	9	1	5412	2
CCOC(=O)N1CCN(C(=O)C2CC(c3ccccc3OC)=NO2)CC1 (centres undefined)	9	-14	20183*	8
COc1ccc(-n2c(=O)c3ccccc3n(CC(=O)NC3CCCC3)c2=O)c(OC)c1	3	-1	21567*	4
COc1ccc(-c2c(C)nn3c(N4CCN(Cc5ccccc5)CC4)cc(C)nc23)cc1OC	-6	8	6083	0
CC(C)c1nc2oc3ccccc3c(=O)c2c(=O)n1-c1ccccc1	4	-17	17355*	6
O=C(CSc1ncn(-c2ccccc2)n1)Nc1nc(-c2ccccc2)cs1	1	-10	20833*	u
O=C1NC(c2ccc(Br)cc2)Nc2sc3c(c21)CCC3 (centres undefined)	2	-4	22598*	1
COc1cc(SC)ccc1C(=O)NCc1ccccc1	0	-2	2043	0
CN1CC[n+]2cnc3ccccc3c21	6	-12	18857*	u
COc1cc(Cl)c(C)cc1NC(=O)CSc1ccc(C)cc1	-4	0	23633*	-3
C=C(C)C1CC=C(C)/C(=N/NC(=O)COc2cccc(C)c2)C1 (centres undefined)	-8	-3	17668*	-3
COCCNC(=O)c1ccc(N2CC3CC(C2)c2cccc(=O)n2C3)c(NC(=O)c2ccccc2Br)c1 (centres undefined)	-1	0	3826	0
Cc1ccc2nc(SCC(=O)Nc3nnc(SCC(N)=O)s3)[nH]c2c1	-1	-2	20623*	0
COCOc1ccc(-c2ncc(OCCN3CCCC3=O)nc2NC(=O)c2cc3ccccc3s2)cc1	-21	-14	3708	-2
Cc1noc(C)c1C(=O)Nc1c(F)cc(F)cc1Br	-2	-4	23289*	-3
COC(=O)c1ccc(NS(=O)(=O)c2cccc3cccnc23)cc1	8	0	18372*	4
Cc1ccc(Nc2c3c(nc4ncnn24)CCC3)cc1	-2	0	23876*	-1
CSc1ccc(-c2cccc3nncn23)cc1	2	4	2778	0
O=C(Cc1cccs1)NCc1ccccc1F	-5	0	21726*	-5
CCCCNC(=O)C1(C)CCN1C(=O)c1ccc2c(c1)C(C)(C)CCC2(C)C (centres undefined)	-3	0	3498	0
O=C(c1ccc(COc2ccc(Cl)cc2)o1)N1N=C(C(F)F)CC1(O)C(F)F (centres undefined)	-7	0	1977	-1
CCC(C)Nc1c2c(nc3c(-c4ccccc4)c(C)nn13)CCC2 (centres undefined)	-8	-3	22116*	-6
SMILES	BoNT F protease	Anthrax LF inh2	Autofluor counter	BoNT-A LC inh2
CC1=C(C(=O)N2CCOCC2)C(c2ccccc2F)C2=C(CC(C)(C)CC2=O)N1 (centres undefined)	2	-3	19197*	2
Oc1ccc(Nc2nc(-c3ccc(O)cc3)cs2)cc1	-13	-13	11073	0
CN(C)Cc1csc(NC(=O)Nc2ccccc2Oc2ccccc2)n1	-8	-4	3652	0
CCSc1nc2ccccc2n1CCOc1ccccc1	u	6	3158	2
Nc1[nH]c2cc([N+](=O)[O-])ccc2c1-c1ccccn1	-2	-6	7640	-2
COc1ccc(S(=O)(=O)Nc2cccc3c2O[C@H](CN(C)C(=O)Nc2ccc4c(c2)OCO4)[C@@H](C)CN([C@H](C)CO)C3=O)cc1	-2	-11	4175	0
CCn1c(=O)cc(OCC(=O)NCc2cccnc2)c2ccccc21	-3	0	23271*	u
CNC(C)c1cc(OC)ccc1OC (centres undefined)	14	-3	8908	1
CCOC(=O)[C@]12CCC=C1N(Cc1ccc3c(c1)OCO3)C(=O)[C@H](CC(=O)N1CCSCC1)C2	-4	-3	5444	0
